Compound activity as filed in PubChem BioAssay.
In the library only some 1.1% were active in any assay of this set; here they are far more common.
TSG101-PTAP inh – blocks PTAP/TSG101 interaction to inhibit HIV-1 budding; Q99816; Fluorescence polarization, FITC-PTAP peptide / Tsg101 binding; Potency, µM (doses to about 115 µM), inactives show at the top dose activity change, negative = inhibition, most hits filed as inhibitors; 340,000 tested, under 10 active; AID 493005; active = well fitted inhibition curve with a large enough effect in the main read-out, with a control signal flat, not every such curve was filed as active; inconclusive = small, poorly fitted or top-dose-only effect, or effect the other way, or a change in a side signal; inactive = no such curve, though single readings can be large or run the other way; note: % of control where 0% means no effect
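Compounds were pin-transferred onto Tsg101 binding domain (10 uM final) in HEPES pH 7.5 buffer, then FITC-PTAP peptide was added at 50 nM final. After 20 min at RT, polarization reported peptide displacement across a qHTS concentration series.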
Eya2 phos inh – blocks the phosphatase activity of human Eya2; Potency, µM (highest dose often 76.9 µM), for the others: top-dose activity, negative = inhibition, actives largely listed as inhibitors; recombinant Eya2, OMFP fluorescence dephosphorylation (OMFP is methylfluorescein phosphate); O00167; 330,000 tested, 0.006% active; note: % is set by controls: 0 for no effect and ±100 for the full control effect
Target sequence (O00167 whole entry, looked up): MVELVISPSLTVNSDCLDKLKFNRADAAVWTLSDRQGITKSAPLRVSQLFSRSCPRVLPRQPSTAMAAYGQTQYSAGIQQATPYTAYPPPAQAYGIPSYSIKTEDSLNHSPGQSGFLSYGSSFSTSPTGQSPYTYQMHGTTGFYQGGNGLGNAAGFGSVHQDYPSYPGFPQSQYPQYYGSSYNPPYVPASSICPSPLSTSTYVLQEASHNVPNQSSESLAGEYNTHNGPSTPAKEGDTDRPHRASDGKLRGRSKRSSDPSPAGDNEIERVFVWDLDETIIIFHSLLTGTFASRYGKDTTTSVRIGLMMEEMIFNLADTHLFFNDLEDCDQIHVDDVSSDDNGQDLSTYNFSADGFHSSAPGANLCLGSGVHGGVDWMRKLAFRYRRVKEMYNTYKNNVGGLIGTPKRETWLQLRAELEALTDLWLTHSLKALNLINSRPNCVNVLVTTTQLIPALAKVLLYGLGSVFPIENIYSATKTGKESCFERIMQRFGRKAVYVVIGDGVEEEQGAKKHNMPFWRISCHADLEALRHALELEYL
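Eya2 protein (added as 0.2 uM solution) was preincubated with compound for 10 min at ambient temperature in 50 mM HEPES pH 7.5, 50 mM NaCl, 5 uM MgCl2, 0.05% BSA, 1 mM DTT. OMFP (added at 50 uM) then reacted 10 min; fluorescence read at 485/525 nm.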
USP2a inh – inhibitors of human ubiquitin-specific protease USP2a | USP2 core, Ub-CHOP2 coupled fluorogenic reporter, 485/531 | Potency, µM (doses to about 38.3 µM), for inactives: at the top dose activity change, negative = inhibition, most hits filed as inhibitors | 330,000 tested, 0.01% active;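 note: plate controls were DMSO wells for no effect and full inhibition by NEM control for full effect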
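Cell-free coupled assay: 10nM USP2 core preincubated 30min RT with compound in Tris-HCl pH 8.0/CaCl2/CHAPS buffer, then 25nM Ub-CHOP2 and 25nM reporter substrate; fluorescence (Ex 485/Em 531) read after 60min RT, normalized to NEM inhibition, concentration-response curves fitted.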
ALOX12 inh – inhibitors of human 12S-lipoxygenase ALOX12; purified 12hLO, xylenol orange hydroperoxide absorbance; 580,000 tested, 1.1% active; Potency, µM (highest dose often 108 µM), without a hit: top-dose activity change, negative = inhibition, most hits filed as inhibitors; AID 1671190; note: % is set by controls: 0 for no effect and ±100 for the full control effect
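Purified human 12hLO (150 nM final) in 25 mM Hepes, 0.01% Triton X-100, pH 7.0 was preincubated 15 min at room temperature with compound. Then 40 uM arachidonic acid was added, 30 min. Hydroperoxide was read by Fe-XO absorbance ratio 573/405 nm.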
The depositor's hits bear a star; i = inactive; ? = inconclusive; . = no result shown; ! = a repeat was not active; [ ] = remark or other dose. Unless noted, calls come from the whole dose curve; as a rule, active = well fitted curve in the direction sought with a large enough effect; inconclusive = small, poorly fitted or top-dose-only effect, or another doubt; inactive = no such curve, though single readings can be large; an effect the other way counts as inactive or inconclusive. Potency is the fitted concentration of half-maximal effect.

SMILES	TSG101-PTAP inh	Eya2 phos inh	USP2a inh	ALOX12 inh
N#CC(C(=O)CSc1ccc2c(c1)OCCO2)c1nc(-c2ccccc2)cs1 (stereo unspecified)	.	.	.	10µM*
O=C(O)C1(C(=O)O)CCC1	1%	15%	1%	-21%
Nc1cc2nn(-c3ccccc3)nc2cc1Cl	-4%	-23%	0%	5.6µM*
CC(=O)Nc1ccc(NC(=O)C(C)N2CCN(S(=O)(=O)c3ccc(C)cc3)CC2)cc1 (stereo unspecified)	0%	-9%	-1%	-23%
CCOC(=O)C1CCCCN1Cc1cccc(Oc2ccccc2)c1 (stereo unspecified)	-3%	?	0%	14µM*
CNC(=S)NNC(=O)c1sccc1OCc1ccc(Cl)cc1Cl	-4%	6%	3%	10%
CCN1CCCC1CNC(=O)CSCc1cccc(C)c1 (stereo unspecified)	.	.	.	13%
CCOc1ccc(C(=O)N2CCCN(c3cc(-c4ccc(Cl)cc4)[nH]n3)CC2)cc1OCC	.	.	.	15%
CC(C)CCn1c(=O)c2ccccc2n2c(=S)[nH]nc12	0%	-15%	-6%	?
COc1ccc(-c2noc([C@@H]3C[C@@H](O)CN3Cc3ccccn3)n2)cc1	.	.	.	65%[176 µM]
CCOc1ccccc1C(=O)NC1CCCN(c2cc(-c3ccc(Cl)cc3)[nH]n2)C1 (stereo unspecified)	.	.	.	30%
COc1ccc(CNc2ccnc(-c3ccc4c(c3)OCO4)n2)c(OC)c1	.	.	.	20µM*
CCOc1ccc(CN(C)CC(=O)NC(=O)NCc2ccccc2)cc1	.	.	.	-2%
Cc1ccc(S(=O)(=O)N2[C@@H](c3ccccc3F)C(C(=O)O)=CC[C@H]2c2ccc(Cl)c(Cl)c2)cc1	-8%	?	11µM*	?
C/C(=N\Nc1ccc(F)cc1F)c1ccc(Br)s1	-3%	1%	-1%	32µM*
O=C(NC(=S)NC1CCS(=O)(=O)C1)c1ccccc1 (stereo unspecified)	-5%	1%	-1%	63%
O=C1NCc2ccccc2CC12CCCN(Cc1cccc(OC(F)(F)F)c1)C2 (stereo unspecified)	.	.	.	6%[6.33 µM]
CCCc1ccc(C(C)NC(=S)NCc2ccc(F)cc2)cc1 (stereo unspecified)	-2%	-17%	0%	32µM*
COc1cccc(NS(=O)(=O)c2ccc3c(c2)C2C=CCC2C(c2ccc(C(=O)O)cc2)N3)c1 (stereo unspecified)	-12%	7%	-11%	13µM*
FC(F)(F)c1ccccc1N/N=C/c1cccnc1	3%	-4%	-3%	?
COC(=O)Cc1ccc(NC(=S)NCCSc2ccc(C)cc2)cc1	-23%	4%	-1%	45µM*
O=S1(=O)N[C@@H](Cc2ccccc2)COc2cc(NCCCN3CCOCC3)ccc21	.	.	.	50µM*
CCOc1ccccc1C(=O)NC1CC2CCCC(C1)N2C1CC1 (stereo unspecified)	-10%	18%	10µM*	0%
NC1(C(=O)O)CCC1	.	.	.	1.4µM*!
CC(C)(C)c1nc(C(=O)N2CCCC2)n2ccccc12	.	.	.	55%[176 µM]
SMILES	TSG101-PTAP inh	Eya2 phos inh	USP2a inh	ALOX12 inh
CCn1c(CCCOc2ccc(Cl)cc2Cl)n[nH]c1=S	-5%	0%	0%	25µM*!
O=[N+]([O-])c1cccc(N/N=C/c2cccc(O)c2O)c1	0%	-3%	-3%	11µM*
Clc1ccccc1-c1nc(-n2ccnc2)c2ccccc2n1	.	.	.	56µM*
CCc1ccccc1NC(=O)Cn1cccc1-c1nc(-c2ccc(OC)c(F)c2)no1	.	.	.	-7%
Cc1cc(SCC(=O)c2ccc(Cl)cc2)nc(=O)[nH]1	1%	-4%	-1%	20µM*
c1ccc(-c2cc(NCCCOc3cccnc3)n3nccc3n2)cc1	.	.	.	82%
C#CCOc1c(Br)cc(/C=C2/C(=O)ON=C2C)cc1OCC	-6%	11%	-7%	11µM*
C[S+](=O)([O-])N1CCCC2(C1)C(=NC1CCCC1)NC(=O)N2c1cc(F)cc(F)c1 (stereo unspecified)	.	.	.	89µM*
Cc1cccc(NNC(=O)C(=O)NNc2cccc(C)c2)c1	-2%	-11%	0%	1.4µM*
COc1ccc(C2CC(=O)Nc3nc(N)sc32)cc1OCc1ccccc1Cl (stereo unspecified)	.	.	.	1.1µM*
Cc1cc(OC(=O)c2ccccc2[N+](=O)[O-])c([N+](=O)[O-])c(=O)[nH]1	-3%	-14%	-1%	?
COc1ccc(S[C@]2(C(=O)NCC(F)(F)F)CC(=O)N[C@@H]2c2ccc(OC)cc2)cc1	.	.	.	32µM*
O=C(NC(=S)Nc1c(Cl)cc(Cl)cc1Cl)c1ccccc1	.	.	.	35µM*
CCCCCCCOC(C)=O	.	.	.	5%[176 µM]
COc1ncc2nc(-c3cn(C)c4ccccc34)c(=O)n(Cc3ccc(F)cc3)c2n1	.	.	.	0%
COc1nccnc1NS(=O)(=O)c1ccc(NC(=S)NC(=O)c2ccc(F)cc2)cc1	1%	-4%	1%	35µM*
CCCn1nc(C)cc1CN(C)c1ccc(NC(=O)c2ccccc2C)cc1C(=O)O	.	.	.	10µM*
CCc1cccc(NC(=O)c2ccc3c(c2)N(CC)C2CCCCCN2C3=O)c1 (stereo unspecified)	.	.	.	12%
Cc1ccc(NC(=O)CCN2CCN(Cc3ccccc3)CC2)cc1Br	.	.	.	50µM*
Cc1cc(NC(=O)Cc2ccccc2C)no1	-7%	3%	0%	?
Cc1ccc(NC(=S)N/C(=N/S(=O)(=O)c2ccccc2)c2ccccc2)cc1	0%	1%	3%	35µM*!
CCC(=O)Oc1ccc2c(=O)c(Oc3cc(C)cc(C)c3)coc2c1	.	.	.	-15%
Clc1cccc(N/N=C(\Cc2nc3ccccc3[nH]2)c2ccccc2)c1	-4%	-6%	1%	13µM*
Oc1c(Br)cc(Br)c(/C=N/n2c(-c3ccccc3)n[nH]c2=S)c1Br	-3%	4%	2%	18µM*
N#Cc1ccccc1-c1ccc2ncnc(NCc3cccs3)c2c1	.	.	.	13µM*
SMILES	TSG101-PTAP inh	Eya2 phos inh	USP2a inh	ALOX12 inh
CC(c1cccc([N+](=O)[O-])c1)N(C)C(=O)c1ccc2c(c1)NC(=O)CS2 (stereo unspecified)	.	.	.	-8%
CCOC(=O)c1ccccc1NC(=O)Nc1cccc(Cl)c1	.	.	.	8%
O=C1C=C(c2c(O)ccc3ccccc23)c2ccccc2C1=O	0%	.	.	45µM*
Cc1ccsc1C(=O)N1CCC2(CC1)NC(=O)N(c1cccc(Cl)c1)N2	.	.	.	1.3µM*
S=C(NCc1ccccc1)NCc1ccco1	-5%	4%	1%	0%
Cc1cccnc1NC(=S)Nc1ccc(F)cc1F	2%	-3%	-3%	16µM*
CCOC(=O)C1CCN(S(=O)(=O)c2ccc3c(c2)CC(=O)N3C)CC1	-3%	12%	0%	45µM*
Cn1cc(-c2ccccc2)c2nc(COc3ccc(Cl)cc3)cn2c1=O	.	.	.	-9%[176 µM]
Cc1ccc(NC(=O)CN(C)C(=O)c2ccc(S(=O)(=O)Nc3ccc(Cl)cc3)cc2)cc1	.	.	.	7.9µM*
COc1ccc(-c2n[nH]c(=S)n2CC(C)C)cc1	-11%	10%	-2%	?
COc1ccccc1-c1cc(C(=O)O)c2ccc(C)c(C)c2n1	.	.	.	-22%
COc1ccc(C2C(C#N)=C(N)Oc3cc4c(cc32)OCO4)cc1 (stereo unspecified)	-1%	9%	0%	13µM*
